PME-1 Maybridge: inhibitors of human PME-1 in Maybridge library; recombinant PME-1, FP-Rh probe fluorescence polarization; 16,000 tested, 0.5% active; Q9Y570; inhibition, % at 9 µM; in the data active = inhibition above about 30%
Target sequence (Q9Y570 whole entry, looked up): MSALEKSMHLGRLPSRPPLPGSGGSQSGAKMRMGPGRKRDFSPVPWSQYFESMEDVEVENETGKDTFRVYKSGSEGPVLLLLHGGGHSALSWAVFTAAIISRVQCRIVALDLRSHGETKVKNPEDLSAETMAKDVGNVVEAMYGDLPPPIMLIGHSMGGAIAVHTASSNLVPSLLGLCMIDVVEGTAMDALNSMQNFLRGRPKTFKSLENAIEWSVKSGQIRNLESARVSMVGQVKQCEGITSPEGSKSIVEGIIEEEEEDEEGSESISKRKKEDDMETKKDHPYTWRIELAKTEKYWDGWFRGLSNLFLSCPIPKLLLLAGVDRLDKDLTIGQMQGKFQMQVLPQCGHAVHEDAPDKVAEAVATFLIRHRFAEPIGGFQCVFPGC
Nox1 inh: inhibitors of human NADPH oxidase 1 (Nox1). AID 1792. Q9Y5S8. HT29 cells, luminol chemiluminescence ROS. 16,000 tested, 0.81% active. inhibition, % at 6.7 µM
NOTCH ag: NOTCH pathway agonism | 15,000 tested, 0.4% active | NOTCH signaling luciferase reporter cells, luminescence | activation, % at 2.5 µM; in the data active = activation above about 2.2%
luminol inh ctr: luminol signal inhibition, Nox1 inhibitor counter-screen; HRP/luminol/H2O2 chemiluminescence counterscreen; inhibition, % at 6.7 µM; 16,000 tested, 0.4% active; AID 1823; also: reference of the scale not given here
The depositor's hits bear a star; nt = not tested or not shown. The list is not random: actives were taken first. Their share in the collection is about 2.1%. Rule as the data show it, unless noted: active = inhibition above about 75%; inactive = the rest.

SMILES	PME-1 Maybridge	Nox1 inh	NOTCH ag	luminol inh ctr
CCn1c(-c2cc(-c3ccccc3)sc2N)n[nH]c1=S	10	98*	-1	6
Cc1ccc2c(c1)CCCN2C(=O)CC(=O)N1CCCc2cc(C)ccc21	8	-6	0	77*
O=[N+]([O-])c1cccc(-c2ccc(/C=N/NC(=S)NCc3ccco3)o2)c1	36*	-20	-1	3
O=C(Nc1ccc(Cl)cc1)Oc1ccccc1N1CCSCC1	-2	92*	0	4
CC(=O)Nc1sc(=Nc2ccc(C)c(C)c2)n(C(C)=O)c1-c1ccc2c(c1)OCO2	35*	29	-1	4
CN(C)CC#Cc1cccc(/C=N/O)c1	-2	-36	-1	-10
COc1cc(C2SCCS2)cc([N+](=O)[O-])c1OC(=O)Cc1ccccc1	3	-50	0	0
Cc1c(CC(=O)Nc2ccccc2)sc2ccccc12	3	-18	-1	0
CCCN(CCC)S(=O)(=O)c1ccc(C(=O)NC(=S)Nc2ccc(F)cc2)cc1	-1	-102	0	2
O=[N+]([O-])c1cc(Cl)c(N2CCOCC2)cc1N1CCOCC1	-4	-74	6.3*	7
Cn1c(CC2Sc3ccccc3NC2=O)nnc1SCC(=O)Nc1cccc(C(F)(F)F)c1 (stereo not given)	6	17	0	93*
Cc1onc(-c2ccccc2)c1NC(=O)N1CCN(C2c3ccccc3-c3ccccc32)CC1	-7	0	0	0
COC(=O)C1=C(C)Nc2[nH]ncc2C1c1ccccc1 (stereo not given)	43*	-18	-1	4
COCCOc1ccc(N=Cc2ccccc2O)cc1C(=O)O	1	11	3.1*	-20
COc1ccc(/C(C#N)=C/c2cnc(-c3ccccc3)[nH]2)cc1	50*	0	0	-4
O=C1c2ccccc2C(=O)N1CNc1ccc(N2CCOCC2)cc1	5	98*	0	-4
O=C(NCCNc1nccc(C(F)(F)F)n1)C1CC1	96*	5	1	-8
CC(=O)c1cc([N+](=O)[O-])c(Sc2ccc(Cl)cc2)s1	3	-89	-1	4
Cc1cc(OCc2ccccc2)ccc1[N+](=O)[O-]	3	-15	2.5*	-2
Cc1cc(=O)n(CCO)c(=O)[nH]1	2	14	0	-4
CSc1sc(C2=NNC(O)(C(F)(F)F)C2)c2c1C(=O)CCC2(C)C (stereo not given)	36*	32	-2	-6
COc1ccc(C(=O)C=C(C)C)c(O)c1O	2	76*	0	41
O=c1c(Nc2ccc(OC(F)(F)F)cc2)c(Nc2ccc(OC(F)(F)F)cc2)c1=O	30*	6	0	-4
CN(NC=C(C#N)C#N)c1ccccc1[N+](=O)[O-]	6	104*	0	-5
COc1cc2c(cc1OC)C(C)N(C(=O)c1sc3ccccc3c1Cl)CC2 (stereo not given)	52*	-21	-6	2
SMILES	PME-1 Maybridge	Nox1 inh	NOTCH ag	luminol inh ctr
COc1cccc(C2Nc3ccccc3C(=O)N2NS(=O)(=O)c2ccc(C)cc2)c1O (stereo not given)	8	30	0	99*
CCCc1nn(C(=O)c2ccco2)cc1C(=O)OCC	6	-29	0	-4
O=C1C=CC(=O)N1CCc1ccccc1	-2	100*	0	6
COc1cccc(CC(=O)NNC(=O)c2cnn(-c3ccccc3)c2C)c1	-1	-5	0	-2
S=c1[nH]cc(-c2ccc(Br)cc2)[nH]1	10	98*	0	-3
FC(F)(F)c1ccc(-c2nnc(-c3ccc(Cl)cc3)o2)nc1	1	-35	-1	1
CN(C)c1cc(NNS(=O)(=O)c2cccc(C(F)(F)F)c2)nc(N(C)C)c1C#N	6	66	-1	80*
CCS(=O)(=O)c1ccc(O)c(NC(=O)c2ccccc2C(=O)O)c1	11	96*	0	10
COc1cccc(/C=N/NC(=O)C2CCCN(C(=S)NNC3CC4C=CC3C4)CC2)c1O (stereo not given)	-1	0	nt	22
O=C(O)/C=C/C(=O)Nc1ccc(N2CCCCCC2)c(NC(=O)/C=C/C(=O)O)c1	-6	18	2.4*	5
CC(=O)CC(O)c1ccncc1 (stereo not given)	-1	-68	0	2
O=C(O)c1cc([N+](=O)[O-])ccc1Oc1cncc(Cl)c1	-1	-62	0	3
N#C/C(=N\Nc1ccc(C(F)(F)F)cc1[N+](=O)[O-])C(N)=O	0	3	0	15
O=[N+]([O-])c1ccc(OCS(=O)(=O)c2ccc(F)cc2F)c(Cl)c1	7	24	0	-7
CCOC(=O)C1CCN(c2ccc(C(C)=O)cc2NC(=S)Nc2cc(Cl)ccc2Cl)CC1	-4	-27	5.9*	2
FC(F)(F)c1ccc(-n2ccnc2)cc1	0	-66	0	4
CCn1cc(C(=O)O)c(=O)c2cc(Cl)ccc21	-1	0	-1	3

Assay outcomes deposited in PubChem BioAssay by The Scripps Research Institute Molecular Screening Center.
